PubChem BioAssay AID540259 (Broad Institute, 2011)
Results with a measured potency or affinity are listed apart. Unmarked numbers belong to inactive results.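 How the source made its calls: active means cell killing, meaning signal decrease, with fitted half-maximal dose at or below ten times the top valid tested dose; inconclusive means poor fit, or flat curve with 30 to 70% signal loss; inactive means the rest.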

experiment: HeLa cell cytotoxicity, dose response, cytotoxicity control for MITF activator project, CellTiter-Glo luminescence, cherry-pick samples (AID 540259); conditions: HeLa viability, CellTiter-Glo ATP luminescence, 24 h; series mostly up to 35 µM; activity change, negative = cytotoxicity: at the top concentration;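 further: 0% = DMSO neutral control and -100% = mitoxantrone positive control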

SMILES	activity change, negative = cytotoxicity [%]
Cc1nn(CC(C)C)c(Cl)c1C(=O)NC1CCC(C)CC1 (stereo not given)	-2.77
CN1C(=O)NC(=O)C(C)(C2=CCCCC2)C1=O (stereo not given)	9.78
COc1ccc(-c2cc(=NCCC(=O)O)c3cc(C)ccc3o2)cc1	6.56
CC(Cc1ccccc1)/[N+]([O-])=C\c1ccc(C(F)(F)F)cc1 (stereo not given)	-5.32
O=C1C(=O)N(c2ccccc2)P(=O)(N(CCCl)CCCl)N1c1ccccc1	-2.92
